Laboratory results as given in the antibiotic and cytotoxicity screens of Wong et al. (2023).
In all, about 39,000 compounds went through this assay and about 3,300 (8.5%) were called active. The entries come from a sample that favours actives as a whole.

system: HepG2; assay: cytotoxicity call (relative viability < 0.9); conditions: 10 µM

| SMILES | cytotoxicity call |
| --- | --- |
| CN(C)C(=O)C[C@H]1CC[C@@H]2[C@H](COc3ccc(NS(=O)(=O)c4cccc(F)c4)cc3C(=O)N2C)O1 | inactive |
| O=c1[nH]cc(F)c(=O)[nH]1 [listing 1 of 2 here] | active |
| CC(C)c1c(C(=O)Nc2ccccc2)c(-c2ccccc2)c(-c2ccc(F)cc2)n1CCC(O)CC(O)CC(=O)[O-].[Ca+2] (configuration not stated) | inactive |
| C[C@@H]1CCCCO[C@@H](CN(C)Cc2ccc(Cl)c(Cl)c2)[C@@H](C)CN([C@@H](C)CO)C(=O)c2cc(NC(=O)Nc3ccc(F)cc3)ccc2O1 | active |
| C[C@H](CO)N1C[C@H](C)[C@@H](CN(C)Cc2ccncc2)Oc2cc(C#CC(C)(C)O)ccc2S1(=O)=O | inactive |
| CN1C(=O)c2cc(NC(=O)C3CCOCC3)ccc2OC[C@@H]2O[C@@H](CC(=O)NCc3ccc4c(c3)OCO4)CC[C@H]21 | inactive |
| C[C@H]1CN([C@@H](C)CO)C(=O)Cc2cc(NS(=O)(=O)c3ccc(F)cc3)ccc2O[C@@H]1CN(C)Cc1ccc(Oc2ccccc2)cc1 | inactive |
| C[C@@H]1CN([C@@H](C)CO)C(=O)Cc2cc(NC(=O)CCCCCC(=O)Nc3ccccc3N)ccc2O[C@@H]1CN(C)Cc1ccc(Oc2ccccc2)cc1 | active |
| CCn1c(C)cn2c3c(=O)n(CCN4CCOCC4)c(=O)n(C)c3nc12 | inactive |
| O=C(NCCO)c1cc2ccccc2oc1=O | inactive |
| CN(CCO)c1ccccn1 | inactive |
| C[C@@H]1CN([C@@H](C)CO)C(=O)c2cc(NC(=O)Nc3ccccc3)ccc2O[C@@H](C)CCCCO[C@@H]1CN(C)S(=O)(=O)c1cccs1 | inactive |
| Cc1ccc(S(=O)(=O)N(C)C[C@@H]2OCCCC[C@H](C)Oc3ccc(NC(=O)Nc4ccc(F)cc4)cc3C(=O)N([C@H](C)CO)C[C@@H]2C)cc1 | inactive |
| COc1ccccc1C#Cc1cnc2c(c1)C(=O)N([C@H](C)CO)C[C@H](C)[C@@H](CN(C)S(=O)(=O)c1cn(C)cn1)O2 | inactive |
| Cc1[nH]c(=O)[nH]c(=O)c1S(=O)(=O)N1CCC(C(=O)N[C@H](C)c2ccccc2)CC1 | inactive |
| Br.Cc1ccc(Sc2ccccc2N2CCNCC2)c(C)c1 | active |
| Cc1ccc2nc(-c3ccncc3)cc(-c3ccccc3)c2c1 | inactive |
| C[C@@H]1CN([C@H](C)CO)C(=O)c2cc(NC(=O)Nc3ccc4c(c3)OCO4)ccc2O[C@@H]1CN(C)Cc1ccc(Oc2ccccc2)cc1 | active |
| C[C@H]1CN([C@@H](C)CO)C(=O)c2c(c3ccccc3n2C)-c2ccccc2CO[C@H]1CN(C)Cc1ccc(Oc2ccccc2)cc1 | inactive |
| O=C(C[C@H]1CC[C@H]2[C@@H](COC[C@H](O)CN2C(=O)Nc2ccc(C(F)(F)F)cc2)O1)NCCc1ccncc1 | inactive |
| CN1C(=O)c2cc(NC(=O)c3ccno3)ccc2OC[C@H]2O[C@@H](CC(=O)NC3Cc4ccccc4C3)CC[C@@H]21 | inactive |
| O=C(O)CCCCCCCCCCCC[C@@H]1C=CCC1 | inactive |
| CC(=O)OC(C)C[N+](C)(C)C.[Cl-] (configuration not stated) | active |
| C[C@@H]1CCCCO[C@H](CN(C)S(=O)(=O)c2cn(C)cn2)[C@@H](C)CN([C@H](C)CO)C(=O)c2cc(NC(=O)c3ccncc3)ccc2O1 | inactive |
| COc1cccc(NC(=O)N[C@H]2CC[C@@H](CC(=O)N3CCOCC3)O[C@H]2CO)c1 | inactive |
| C[C@@H]1CN([C@H](C)CO)S(=O)(=O)c2ccc(C#CCN(C)C)cc2O[C@H]1CN(C)Cc1ccc(F)cc1 | active |

| SMILES | cytotoxicity call |
| --- | --- |
| C[C@H](CO)N1C[C@H](C)[C@@H](CN(C)Cc2ccc(C(=O)O)cc2)Oc2ccc(NC(=O)Cn3cnnn3)cc2CC1=O | inactive |
| C[C@@H]1CN([C@H](C)CO)C(=O)c2cc(NC(=O)Nc3cccc4ccccc34)ccc2O[C@@H]1CN(C)Cc1ccc(C(=O)Nc2ccccc2N)cc1 | active |
| CC(CO)(CO)NS(=O)(=O)c1ccccc1 | inactive |
| COc1ccc([Si](C)(C)[C@H]2[C@H](CCOC(=O)NCCCCCC(=O)NO)O[C@@]3(C(=O)N(Cc4ccccc4)c4ccc(I)cc43)[C@@H]2C)cc1 | inactive |
| COc1ccc(CN2C[C@@H](C)[C@@H](OC)CN(C)C(=O)c3cc(NC(=O)c4nc5ccccc5s4)ccc3OC[C@@H]2C)cc1 | inactive |
| COCCCN1C(=O)[C@@]2(Cc3ccccc31)c1ccccc1C(=O)N(C1CCCCC1)[C@H]2c1ccc(CO)cc1 | inactive |
| CCN1CCC(N(C)S(=O)(=O)c2cn(C)c(=O)n(C)c2=O)CC1 | inactive |
| C[C@@H]1CN([C@@H](C)CO)S(=O)(=O)c2ccc(-c3cccc(C(=O)N(C)C)c3)cc2O[C@@H]1CN(C)C(=O)Cc1ccccn1 | inactive |
| Nc1nc(=O)c2ncn([C@@H]3O[C@H](CO)[C@@H](O)[C@H]3O)c2[nH]1 | inactive |
| C[C@@H]1CN([C@@H](C)CO)C(=O)c2cccc(NC(=O)NC3CCCCC3)c2O[C@@H]1CN(C)Cc1ccc(Cl)c(Cl)c1 | inactive |
| O=c1[nH]cc(F)c(=O)[nH]1 [listing 2 of 2 here] | active |
| C[C@@H]1CCCCO[C@@H](CN(C)CC2CCCCC2)[C@H](C)CN([C@H](C)CO)C(=O)c2cc(NC(=O)c3ccccc3)ccc2O1 | inactive |
| CC(=O)O[C@H]1[C@H](Oc2cc(O)cc(O)c2C(=O)c2cc(O)cc(O)c2)O[C@H](CO)[C@@H](OC(=O)c2ccccc2)[C@@H]1O | inactive |
| C[C@H]1CN([C@@H](C)CO)C(=O)Cc2cc(NC(=O)Nc3ccc(C(F)(F)F)cc3)ccc2O[C@H]1CN(C)C(=O)Nc1ccc2c(c1)OCO2 | inactive |
| C=CCN1C(=O)[C@@H]2[C@@H](C1=O)[C@@H]1C=C[C@@H]2C1 | inactive |
| C[C@@H]1CN([C@@H](C)CO)C(=O)c2cc(Br)cnc2O[C@H]1CN(C)Cc1ccccc1C(=O)O | inactive |
| C[C@@H]1CN([C@H](C)CO)C(=O)CCCn2cc(nn2)CO[C@H]1CN(C)S(=O)(=O)c1ccc(Oc2ccccc2)cc1 | inactive |
| CCS(=O)(=O)Nc1ccc2c(c1)C(=O)N(C)[C@@H]1CC[C@@H](CC(=O)NCCOC)O[C@@H]1CO2 | inactive |
| C[C@H]1CN([C@@H](C)CO)C(=O)c2cc(NS(C)(=O)=O)ccc2O[C@@H]1CN(C)Cc1ccc(C(F)(F)F)cc1 | inactive |
| Nc1nc(=O)c2ncn(CCC(CO)CO)c2[nH]1 | inactive |
| Cc1noc(C)c1S(=O)(=O)N(C)C[C@@H]1OCCCC[C@@H](C)Oc2ccc(N(C)C)cc2C(=O)N([C@H](C)CO)C[C@H]1C | inactive |
| O=C1O[C@@H](c2ccccc2)[C@@H](c2ccccc2)N2[C@@H](c3ccc(OCCO)cc3)[C@]3(C(=O)Nc4ccc(C#CC5=CCCCC5)cc43)[C@@H](C(=O)N3CCN(c4ncccn4)CC3)[C@H]12 | inactive |
| CC(C)NC(=O)N(C)C[C@H]1OCCCC[C@H](C)Oc2ccc(NS(=O)(=O)c3cn(C)cn3)cc2C(=O)N([C@@H](C)CO)C[C@@H]1C | inactive |
| Cn1cnc(S(=O)(=O)N[C@@H]2CC[C@H](CC(=O)Nc3ccccc3)O[C@H]2CO)c1 | inactive |
| Cc1cc(C(=O)Nc2cccc3c2O[C@H](CN(C)Cc2ccc4c(c2)OCO4)[C@@H](C)CN([C@H](C)CO)C3=O)n(C)n1 | inactive |
